Active and inactive are the calls of the source.
What was measured:
[1] = test system: Plasmodium falciparum Sir2 (PF13_0152, Sir2A); test: Plasmodium falciparum Sir2A binding compounds – biochemical, small-molecule microarray, 635 nm fluorescence, primary screen (AID 1098); conditions: fluorescence 635 nm, higher = more signal;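 note: score merges spot fluorescence intensity with its signal-to-noise ratio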
[2] = probe aDKK1 binding to arrayed compounds – biochemical, biotinylated probe, 635/667 nm fluorescence, primary screen (AID 1099); conditions: small-molecule microarray, higher = more signal;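 note: score merges 667nm spot fluorescence with signal to noise across triplicate slides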
[3] = probe aCHRDL2 binding to arrayed compounds – biochemical, biotinylated probe, 635/667 nm fluorescence, primary screen (AID 1100); conditions: small-molecule microarray, higher = more signal
[4] = change in splice reporter luminescence, either direction, cell-based, HEK293, spliceosome inhibition project, primary screen (AID 1101); conditions: HEK293 splicing luciferase reporter, 24 h, higher = more signal, called active from +8 up or from −8 down;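 note: HEK293 cells carrying a splicing-competent luciferase reporter gene; test concentration not given here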
[5] = target: Fibroblast growth factor 10 (Homo sapiens) (UniProt O15520); test: compounds binding fibroblast growth factor 10 – biochemical, small-molecule microarray, 635 nm fluorescence, primary screen (AID 1102); conditions: FGF10 binding, fluorescence 635 nm, higher = more signal
Chain of Fibroblast growth factor 10 (Homo sapiens) (O15520 whole entry, looked up): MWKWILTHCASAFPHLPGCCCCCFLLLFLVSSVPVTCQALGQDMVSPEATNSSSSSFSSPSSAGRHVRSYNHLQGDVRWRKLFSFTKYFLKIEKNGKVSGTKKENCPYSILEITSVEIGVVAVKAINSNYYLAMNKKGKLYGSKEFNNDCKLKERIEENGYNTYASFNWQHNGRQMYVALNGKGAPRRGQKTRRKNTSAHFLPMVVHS

[6] = test system: glycogen synthase kinase-3 (GSK3A per assay name; protocol says GSK3B); test: compounds binding glycogen synthase kinase-3 – biochemical, small-molecule microarray, 635 nm fluorescence, GSK3A, primary screen (AID 1103); conditions: fluorescence 635 nm, higher = more signal; note: the record names both GSK3A and GSK3B
[7] = target: Epidermal growth factor receptor (Homo sapiens) (UniProt P00533); test: compounds binding epidermal growth factor receptor – biochemical, small-molecule microarray, 635 nm fluorescence, primary screen (AID 1104); conditions: EGFR binding, higher = more signal;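 note: score merges 667 nm emission intensity with spot signal to noise over triplicate slides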
Chain of Epidermal growth factor receptor (Homo sapiens) (P00533 whole entry, looked up): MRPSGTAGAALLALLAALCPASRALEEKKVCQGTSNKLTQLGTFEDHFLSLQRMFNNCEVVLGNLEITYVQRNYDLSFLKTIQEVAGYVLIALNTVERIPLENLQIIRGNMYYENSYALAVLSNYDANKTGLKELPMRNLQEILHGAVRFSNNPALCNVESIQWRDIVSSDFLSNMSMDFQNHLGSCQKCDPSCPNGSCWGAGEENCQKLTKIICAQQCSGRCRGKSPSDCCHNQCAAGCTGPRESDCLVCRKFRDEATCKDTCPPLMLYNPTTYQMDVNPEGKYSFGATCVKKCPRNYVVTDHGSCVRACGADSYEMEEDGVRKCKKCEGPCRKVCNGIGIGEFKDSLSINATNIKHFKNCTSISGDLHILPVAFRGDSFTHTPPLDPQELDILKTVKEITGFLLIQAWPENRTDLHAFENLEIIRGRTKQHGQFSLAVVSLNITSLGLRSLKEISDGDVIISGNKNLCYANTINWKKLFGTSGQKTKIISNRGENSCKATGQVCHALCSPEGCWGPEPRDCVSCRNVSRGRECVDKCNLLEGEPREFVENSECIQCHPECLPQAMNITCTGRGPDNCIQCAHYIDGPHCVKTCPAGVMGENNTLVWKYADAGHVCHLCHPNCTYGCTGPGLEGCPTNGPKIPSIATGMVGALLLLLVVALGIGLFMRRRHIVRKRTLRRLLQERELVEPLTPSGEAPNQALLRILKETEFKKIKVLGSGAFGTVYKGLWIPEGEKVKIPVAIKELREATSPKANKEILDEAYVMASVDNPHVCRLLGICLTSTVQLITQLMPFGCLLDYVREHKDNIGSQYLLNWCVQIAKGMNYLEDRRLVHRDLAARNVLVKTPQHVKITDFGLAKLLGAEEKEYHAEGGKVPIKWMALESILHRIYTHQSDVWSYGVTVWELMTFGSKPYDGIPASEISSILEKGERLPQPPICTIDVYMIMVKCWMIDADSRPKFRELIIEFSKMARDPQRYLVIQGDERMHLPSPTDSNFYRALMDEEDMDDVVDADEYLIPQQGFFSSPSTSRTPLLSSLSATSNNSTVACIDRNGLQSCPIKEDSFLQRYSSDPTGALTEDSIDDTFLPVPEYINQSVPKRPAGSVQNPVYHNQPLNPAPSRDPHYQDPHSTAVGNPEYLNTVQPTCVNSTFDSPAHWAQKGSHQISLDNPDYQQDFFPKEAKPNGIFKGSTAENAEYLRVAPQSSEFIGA

[8] = target: Follistatin-related protein 3 (Homo sapiens) (UniProt O95633); test: compounds binding follistatin-related protein 3 – biochemical, small-molecule microarray, 635 nm fluorescence, primary screen (AID 1105); conditions: FSTL3 binding, higher = more signal;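 note: score merges emission near 667 nm and signal to noise per printed spot across three slides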
Chain of Follistatin-related protein 3 (Homo sapiens) (O95633 whole entry, looked up): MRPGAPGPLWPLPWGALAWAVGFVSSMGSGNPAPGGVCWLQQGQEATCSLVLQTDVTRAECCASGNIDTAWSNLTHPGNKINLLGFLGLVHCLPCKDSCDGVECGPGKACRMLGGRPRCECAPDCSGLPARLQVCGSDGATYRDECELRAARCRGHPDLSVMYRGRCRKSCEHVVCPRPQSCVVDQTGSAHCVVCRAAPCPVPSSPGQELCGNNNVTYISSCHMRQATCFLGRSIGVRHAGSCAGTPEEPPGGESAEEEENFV

[9] = target: Dickkopf-related protein 1 (Homo sapiens) (UniProt O94907); test: small molecules binding DKK1 protein – biochemical, small-molecule microarray, 635 nm fluorescence scan, primary screen (AID 1106); conditions: higher = more signal;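 note: score merges emission near 667 nm with signal to noise over three replicate slides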
Chain of Dickkopf-related protein 1 (Homo sapiens) (O94907 whole entry, looked up): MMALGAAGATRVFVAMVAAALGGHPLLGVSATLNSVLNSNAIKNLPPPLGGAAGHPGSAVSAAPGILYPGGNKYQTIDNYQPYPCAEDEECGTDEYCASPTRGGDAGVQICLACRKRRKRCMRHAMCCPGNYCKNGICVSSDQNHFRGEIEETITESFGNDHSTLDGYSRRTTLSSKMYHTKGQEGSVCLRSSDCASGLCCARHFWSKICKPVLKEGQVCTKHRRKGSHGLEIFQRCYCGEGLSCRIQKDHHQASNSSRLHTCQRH

[10] = test system: Inhibin beta A chain (activin A); test: small molecules binding activin A – biochemical, small-molecule microarray, 635 nm fluorescence scan, primary screen (AID 1107); conditions: INHBA, higher = more signal;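 note: mouse activin A protein probed at 4.33 µg/mL on printed slides; score merges bound-protein fluorescence near 667 nm with spot signal-to-noise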
[11] = test system: Human papillomavirus type 1a protein E7 (residues 44-93); test: small molecules binding HPV E7 44-93 – biochemical, small-molecule microarray, residues 44-93, 635 nm fluorescence, primary screen (AID 1108); conditions: fluorescence 635 nm, higher = more signal;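 note: E7 fragment applied at 1 µg/mL in TBST for 1 h at 4 C; score combines spot fluorescence with its signal to noise ratio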
[12] = hepatitis C replication reporter changes, two-sided – Huh7 cells, luciferase reporter, HCV replication inhibitor project, primary screen (AID 1109); conditions: Huh7 HCV replicon luciferase reporter, 48 h; higher = more signal;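 note: huh7 hepatoma cells harbouring a luciferase neomycin HCV replicon reporter; luciferase luminescence as measure of HCV replicon replication; test concentration not given here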
[13] = target: Left-right determination factor 2 (Homo sapiens) (UniProt O00292); test: small molecules binding LEFTY2 protein – biochemical, small-molecule microarray, 635 nm fluorescence scan, primary screen (AID 1110); conditions: higher = more signal
Chain of Left-right determination factor 2 (Homo sapiens) (O00292 whole entry, looked up): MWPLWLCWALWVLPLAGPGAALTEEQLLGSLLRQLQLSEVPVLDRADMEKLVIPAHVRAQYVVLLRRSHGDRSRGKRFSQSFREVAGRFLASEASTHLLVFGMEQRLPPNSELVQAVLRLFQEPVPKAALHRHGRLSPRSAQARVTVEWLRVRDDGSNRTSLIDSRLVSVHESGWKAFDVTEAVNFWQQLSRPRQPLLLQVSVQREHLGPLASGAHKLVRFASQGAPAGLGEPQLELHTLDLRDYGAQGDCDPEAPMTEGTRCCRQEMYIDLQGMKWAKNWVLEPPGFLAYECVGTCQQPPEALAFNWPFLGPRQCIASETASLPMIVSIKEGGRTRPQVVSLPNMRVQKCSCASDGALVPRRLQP

[14] = target: Calmodulin-1 (Homo sapiens) (UniProt P0DP23); test: small molecules binding calmodulin-1 with EGTA – biochemical, small-molecule microarray, Cy5-labelled CALM1, profiling panel (AID 1111); conditions: Cy5-CALM1 binding fluorescence, higher = more signal;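 note: labelled calmodulin applied in Tris saline Tween buffer holding calcium plus EGTA and DTT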
[15] = target: Calmodulin-1 (Homo sapiens) (UniProt P0DP23); test: small molecules binding Ca-loaded calmodulin-1 – biochemical, small-molecule microarray, Cy5-labelled CALM1, plus calcium, artefact control for SMM control-protein annotation, profiling panel (AID 1112); conditions: Cy5-CALM1 binding fluorescence, higher = more signal;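 note: score merges spot fluorescence with signal to noise from triplicate slides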
[16] = probe aWnt5a binding to arrayed compounds – biochemical, biotinylated probe, 635/667 nm fluorescence, primary screen (AID 1113); conditions: small-molecule microarray, higher = more signal;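 note: score merges 667 nm fluorescence intensity with signal-to-noise per printed feature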
[17] = probe aShh binding to arrayed compounds – biochemical, biotinylated probe, 635/667 nm fluorescence, primary screen (AID 1114); conditions: small-molecule microarray, higher = more signal;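 note: probe is biotin-labelled aShh protein from a stem cell growth factor screen; measures binding of labelled protein to compounds printed on the slide; score merges feature fluorescence at 667 nm with signal-to-noise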
[18] = probe aNog binding to arrayed compounds – biochemical, biotinylated probe, 635/667 nm fluorescence, primary screen (AID 1115); conditions: small-molecule microarray, higher = more signal;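 note: probe is biotinylated aNog protein used at 0.15 µg/mL for 1 h at 4 C; z-score combines 667 nm fluorescence of each spot with its signal to noise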
[19] = target: Torsin-1A-interacting protein 1 (Homo sapiens) (UniProt Q5JTV8); test: compound microarray binding of lysate hLAP1 – cell lysate, small-molecule microarray, COS7 lysate, 635/667 nm fluorescence, primary screen (AID 1116); conditions: 635 nm fluorescence, higher = more signal
Chain of Torsin-1A-interacting protein 1 (Homo sapiens) (Q5JTV8 whole entry, looked up): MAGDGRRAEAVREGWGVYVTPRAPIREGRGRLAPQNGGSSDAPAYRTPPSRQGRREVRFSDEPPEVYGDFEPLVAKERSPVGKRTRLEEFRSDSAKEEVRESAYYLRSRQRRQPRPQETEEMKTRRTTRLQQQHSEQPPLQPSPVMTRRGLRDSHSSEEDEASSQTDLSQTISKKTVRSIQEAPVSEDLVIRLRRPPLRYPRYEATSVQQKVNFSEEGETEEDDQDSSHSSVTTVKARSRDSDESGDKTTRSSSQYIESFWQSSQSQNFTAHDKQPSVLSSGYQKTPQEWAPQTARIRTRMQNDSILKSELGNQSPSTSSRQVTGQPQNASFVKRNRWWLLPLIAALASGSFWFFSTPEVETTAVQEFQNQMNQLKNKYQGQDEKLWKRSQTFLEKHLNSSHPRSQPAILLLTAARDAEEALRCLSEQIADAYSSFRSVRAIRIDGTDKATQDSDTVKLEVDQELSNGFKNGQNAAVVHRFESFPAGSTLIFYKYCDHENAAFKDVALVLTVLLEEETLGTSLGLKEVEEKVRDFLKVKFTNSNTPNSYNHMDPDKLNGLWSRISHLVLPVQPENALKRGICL

[20] = target: Alpha-bungarotoxin (Bungarus multicinctus) (UniProt P60615); test: compounds binding labelled alpha-BTX control protein – biochemical, small-molecule microarray, Alexa647 label, 635/667 nm fluorescence, artefact control for SMM control protein annotation, profiling panel (AID 1117); conditions: alpha-BTX-A647 binding fluorescence, higher = more signal
Chain of Alpha-bungarotoxin (Bungarus multicinctus) (P60615 whole entry, looked up): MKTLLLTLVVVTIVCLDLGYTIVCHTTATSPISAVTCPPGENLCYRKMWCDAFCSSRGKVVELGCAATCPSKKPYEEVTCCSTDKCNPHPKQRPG

| SMILES | composite z-score [1] | composite z-score [2] | composite z-score [3] | z-score [4] | composite z-score [5] | composite z-score [6] | composite z-score [7] | composite z-score [8] | composite z-score [9] | composite z-score [10] | composite z-score [11] | z-score [12] | composite z-score [13] | composite z-score [14] | composite z-score [15] | composite z-score [16] | composite z-score [17] | composite z-score [18] | composite z-score [19] | composite z-score [20] |
| --- | --- | --- | --- | --- | --- | --- | --- | --- | --- | --- | --- | --- | --- | --- | --- | --- | --- | --- | --- | --- |
| C=C(/C(=C/C[C@@H](OC(=O)c1ccncc1)c1cccc(OCCO)c1)c1cc(C(=O)OC)ccc1OC)C(C)C | 1.57 | -0.17 | -0.115 | -0.71 (inactive) | 0.709 | 0.366 | -0.0516 | 0.59 | 0.0661 | 0.635 | 0.903 | -2.94 | 0.521 | 0.0576 | -0.412 | -0.101 | 0.131 | 0.0051 | 1.11 | 0.462 |
| CC(C)(C)OC(=O)CC[C@]1(C(=O)O)COC(c2ccc(OCCCO)cc2)=N1 | 0.337 | 0.768 | 0.553 | 0.14 (inactive) | -0.577 | -0.69 | -0.609 | -1.2 | -1.51 | 0.469 | 0.191 | 0.0847 | -0.225 | 0.155 | 0.568 | 0.105 | 0.0326 | 0.609 | 0.672 | -0.582 |
| COCCOC(=O)N1C(=O)[C@@]2(c3ccccc31)[C@H](c1ccccc1OCCO)N1[C@H](c3ccccc3)[C@H](c3ccccc3)OC(=O)[C@H]1[C@@H]2C(=O)N1CCc2cc(OC)c(OC)cc2C1 | 1.1 | 0.153 | 0.49 | -1.42 (inactive) | 0.658 | 1.28 | 0.261 | 0.788 | 0.424 | 0.41 | 0.825 | -2.37 | 0.415 | 1.29 | 0.0498 | -0.0161 | 0.399 | 0.194 | 0.561 | 0.91 |
| O=C1C[C@@](C(=O)O)(c2ccc([N+](=O)[O-])cc2)[C@@H](c2ccc(CO)cc2)N1CC12CC3CC(CC(C3)C1)C2 | 1.23 | 0.28 | 0.771 | 0.66 (inactive) | 1.18 | 0.386 | 0.259 | 0.554 | -0.148 | 0.532 | 1.4 | -1.94 | 0.408 | 1.09 | 0.472 | -0.172 | 0.358 | 0.995 | 1.41 | 1.2 |
| COCCOC(=O)N1C(=O)[C@@]2(c3cc(C#CC4(O)CCCCCC4)ccc31)[C@H](C(=O)N1CCc3cc(OC)c(OC)cc3C1)[C@H]1C(=O)O[C@H](c3ccccc3)[C@H](c3ccccc3)N1[C@@H]2c1ccccc1OCCO | 0.517 | 0.836 | 0.173 | -0.461 (inactive) | 0.96 | 1.3 | 0.887 | 1.42 | 1.69 | 0.701 | 1.04 | -2.18 | 1.17 | 1.02 | -0.386 | 0.205 | 0.261 | 0.0158 | 0.447 | 1.46 |
| NC(=O)NCC#Cc1ccc2c(c1)[C@]1(C(=O)N2)[C@H](c2ccc(OCCO)cc2)N2[C@H](c3ccccc3)[C@H](c3ccccc3)OC(=O)[C@H]2[C@@H]1C(=O)N1CCN(c2ncccn2)CC1 | 0.664 | -0.356 | -0.417 | -0.115 (inactive) | 0.621 | 0.0283 | 0.231 | 0.232 | 0.209 | 1.29 | 0.833 | -0.488 | 0.259 | 0.362 | 0.492 | -0.0977 | 0.156 | 0.042 | 0.655 | 1.21 |
| O=C1NC(=O)C2C1C=CC(C(O)CCc1ccccc1)N2Nc1ccccn1 (stereo not given) | 0.539 | 0.673 | 0.778 | -0.735 (inactive) | 0.165 | 0.44 | 0.261 | 0.155 | 0.156 | 0.584 | -0.574 | 0.204 | -0.0953 | 0.901 | 0.569 | -0.0445 | -0.262 | -0.279 | 2.33 | 0.67 |
| O=C1O[C@H](c2ccccc2)[C@H](c2ccccc2)N2[C@H]1[C@@H](C(=O)NC[C@H](O)c1ccccc1)[C@]1(C(=O)Nc3ccccc31)[C@H]2c1ccccc1OCCO | 1.61 | -0.0915 | 0.499 | -2.06 (inactive) | 0.561 | 0.447 | 0.0728 | 0.263 | -0.0453 | 0.914 | 1.4 | -3.34 | -0.11 | 1.31 | 0.376 | -0.027 | 1.47 | 2.84 | 1.41 | 2.46 |

Reference: PubChem BioAssay
